Publication PMC5540273 (PLoS ONE, 2017)

System: NEK10
Details: concentration: 1 μM, replicates: in singlicate; n = 1
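Note: KINOMEscan kinase panel screen.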

| Compound | %Inh [%] |
| --- | --- |
| COC(=O)Nc1nc2ccc(Oc3ccc(CC(=O)Nc4cc(C(F)(F)F)ccc4F)cc3)cc2[nH]1 [GW680903] | 21 |
| COc1ccc(C2=C(Nc3cccc(O)c3)C(=O)NC2=O)cc1 [SB-390766] | 42 |
| CN(C)c1ncnc2nc[nH]c12 [SKF-31736] | 21 |
| Cc1cc(-c2ccnc(Nc3cccc(C#N)c3)n2)cc(C)c1O [GSK1440913] | 20 |
